According to paper PMC11006913:
Changes are numbered by the printed parent chain.

What was measured:
Test in all cases: PBM; 200 nM protein, PBS
Details in all cases: dsDNA, one strand shown
HOXA7 [1] = molecular target: HOXA7 (Homo sapiens, UniProt P31268 116-202)
MSX2 [2] = molecular target: MSX2 (Homo sapiens, UniProt P35548 130-214, R199I)
MSX2 [3] = molecular target: MSX2 (Homo sapiens, UniProt P35548 130-214)
MSX2 [4] = molecular target: MSX2 (Homo sapiens, UniProt P35548 130-214, F161Y)
HOXA7 [5] = molecular target: HOXA7 (Homo sapiens, UniProt P31268 116-202, W177C)
Chain of HOXA7 (Homo sapiens, UniProt P31268 116-202, W177C) (P31268 116-202 W177C): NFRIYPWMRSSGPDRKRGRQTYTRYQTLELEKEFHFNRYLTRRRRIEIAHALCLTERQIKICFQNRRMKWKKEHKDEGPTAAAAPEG

ALX1 [6] = molecular target: ALX1 (Homo sapiens, UniProt Q15699 118-204, L144V)
Chain of ALX1 (Homo sapiens, UniProt Q15699 118-204, L144V) (Q15699 118-204 L144V): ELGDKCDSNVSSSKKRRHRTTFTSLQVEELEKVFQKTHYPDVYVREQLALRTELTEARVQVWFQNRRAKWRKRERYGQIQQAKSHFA

ALX1 [7] = molecular target: ALX1 (Homo sapiens, UniProt Q15699 118-204, L144R)
Chain of ALX1 (Homo sapiens, UniProt Q15699 118-204, L144R) (Q15699 118-204 L144R): as the sequence (Q15699 118-204 L144V) above, with V27R counted along it

NKX3-2 [8] = molecular target: NKX3-2 (Homo sapiens, UniProt P78367 192-278, P234S)
Chain of NKX3-2 (Homo sapiens, UniProt P78367 192-278, P234S) (P78367 192-278 P234S): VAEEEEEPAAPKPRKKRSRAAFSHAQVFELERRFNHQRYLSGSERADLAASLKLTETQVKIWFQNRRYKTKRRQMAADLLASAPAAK

ALX1 [9] = molecular target: ALX1 (Homo sapiens, UniProt Q15699 118-204)
Chain of ALX1 (Homo sapiens, UniProt Q15699 118-204) (Q15699 118-204): as the sequence (Q15699 118-204 L144V) above, with V27L counted along it

NKX3-2 [10] = molecular target: NKX3-2 (Homo sapiens, UniProt P78367 192-278)
Chain of NKX3-2 (Homo sapiens, UniProt P78367 192-278) (P78367 192-278): as the sequence (P78367 192-278 P234S) above, with S43P counted along it

HOXD13 [11] = molecular target: HOXD13 (Homo sapiens, UniProt P35453 263-343, T313R)
Chain of HOXD13 (Homo sapiens, UniProt P35453 263-343, T313R) (P35453 263-343 T313R): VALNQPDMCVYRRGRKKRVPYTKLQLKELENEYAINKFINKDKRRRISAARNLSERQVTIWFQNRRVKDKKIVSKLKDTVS

HOXD13 [12] = molecular target: HOXD13 (Homo sapiens, UniProt P35453 263-343)
Chain of HOXD13 (Homo sapiens, UniProt P35453 263-343) (P35453 263-343): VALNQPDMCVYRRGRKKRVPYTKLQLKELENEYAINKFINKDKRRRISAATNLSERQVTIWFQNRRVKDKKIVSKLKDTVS

HOXD13 [13] = molecular target: HOXD13 (Homo sapiens, UniProt P35453 263-343, T313A)
Chain of HOXD13 (Homo sapiens, UniProt P35453 263-343, T313A) (P35453 263-343 T313A): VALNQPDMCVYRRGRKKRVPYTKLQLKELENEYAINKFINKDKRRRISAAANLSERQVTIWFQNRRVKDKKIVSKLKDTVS

HOXC9 = HOXC9 (Homo sapiens, UniProt P31274 178-260, R222W)
Chain of HOXC9 (P31274 178-260 R222W): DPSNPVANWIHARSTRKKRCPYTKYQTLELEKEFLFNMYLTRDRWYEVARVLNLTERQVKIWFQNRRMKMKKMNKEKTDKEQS

PROP1 [14] = molecular target: PROP1 (Homo sapiens, UniProt O75360 56-141)
Chain of PROP1 (Homo sapiens, UniProt O75360 56-141) (O75360 56-141): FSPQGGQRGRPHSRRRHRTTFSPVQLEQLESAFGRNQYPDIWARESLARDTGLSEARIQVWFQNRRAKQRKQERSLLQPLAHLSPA

PROP1 [15] = molecular target: PROP1 (Homo sapiens, UniProt O75360 56-141, R99H)
Chain of PROP1 (Homo sapiens, UniProt O75360 56-141, R99H) (O75360 56-141 R99H): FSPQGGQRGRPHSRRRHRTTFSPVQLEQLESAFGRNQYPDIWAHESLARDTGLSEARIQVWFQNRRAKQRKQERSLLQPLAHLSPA

PROP1 [16] = molecular target: PROP1 (Homo sapiens, UniProt O75360 56-141, F88S)
Chain of PROP1 (Homo sapiens, UniProt O75360 56-141, F88S) (O75360 56-141 F88S): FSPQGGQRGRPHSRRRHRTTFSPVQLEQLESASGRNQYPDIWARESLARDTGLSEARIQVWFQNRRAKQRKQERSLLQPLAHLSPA

HOXB6 = HOXB6 (Homo sapiens, UniProt P17509 132-218, K202E)
Chain of HOXB6 (P17509 132-218 K202E): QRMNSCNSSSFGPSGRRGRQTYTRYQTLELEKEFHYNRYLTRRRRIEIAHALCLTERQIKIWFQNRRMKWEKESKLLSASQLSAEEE

HOXA2 [17] = molecular target: HOXA2 (Homo sapiens, UniProt O43364 129-215, R185T)
Chain of HOXA2 (Homo sapiens, UniProt O43364 129-215, R185T) (O43364 129-215 R185T): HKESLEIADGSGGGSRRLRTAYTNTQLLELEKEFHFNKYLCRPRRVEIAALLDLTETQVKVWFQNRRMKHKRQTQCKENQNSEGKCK

HOXA2 [18] = molecular target: HOXA2 (Homo sapiens, UniProt O43364 129-215, R185K)
Chain of HOXA2 (Homo sapiens, UniProt O43364 129-215, R185K) (O43364 129-215 R185K): as the sequence (O43364 129-215 R185T) above, with T57K counted along it

HOXA2 [19] = molecular target: HOXA2 (Homo sapiens, UniProt O43364 129-215, Y150S)
Chain of HOXA2 (Homo sapiens, UniProt O43364 129-215, Y150S) (O43364 129-215 Y150S): as the sequence (O43364 129-215 R185T) above, with Y22S, T57R counted along it

HOXA2 [20] = molecular target: HOXA2 (Homo sapiens, UniProt O43364 129-215)
Chain of HOXA2 (Homo sapiens, UniProt O43364 129-215) (O43364 129-215): as the sequence (O43364 129-215 R185T) above, with T57R counted along it

PAX4 [21] = molecular target: T1, PAX4 (Homo sapiens, UniProt O43316 9-242, R200K)
T1 sequence: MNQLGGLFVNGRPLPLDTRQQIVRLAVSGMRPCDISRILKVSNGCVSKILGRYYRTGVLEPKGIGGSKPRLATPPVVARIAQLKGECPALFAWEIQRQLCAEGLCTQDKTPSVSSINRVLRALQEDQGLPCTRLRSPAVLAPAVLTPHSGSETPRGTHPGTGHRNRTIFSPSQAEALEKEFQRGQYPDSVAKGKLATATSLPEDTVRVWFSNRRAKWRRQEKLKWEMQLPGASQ

PAX4 [22] = molecular target: T2, PAX4 (Homo sapiens, UniProt O43316 9-242)
T2 sequence: T1 sequence with K192R

PAX4 [23] = molecular target: T3, PAX4 (Homo sapiens, UniProt O43316 9-242, R200Q)
T3 sequence: T1 sequence with K192Q

PAX4 [24] = molecular target: T4, PAX4 (Homo sapiens, UniProt O43316 9-242, F177V)
T4 sequence: T1 sequence with F169V, K192R

PAX4 [25] = molecular target: T5, PAX4 (Homo sapiens, UniProt O43316 9-242, F177Y)
T5 sequence: T1 sequence with F169Y, K192R

PAX4 [26] = molecular target: T6, PAX4 (Homo sapiens, UniProt O43316 9-242, R227W)
T6 sequence: T1 sequence with K192R, R219W

ALX4 [27] = molecular target: ALX4 (Homo sapiens, UniProt Q9H161 200-286)
Chain of ALX4 (Homo sapiens, UniProt Q9H161 200-286) (Q9H161 200-286): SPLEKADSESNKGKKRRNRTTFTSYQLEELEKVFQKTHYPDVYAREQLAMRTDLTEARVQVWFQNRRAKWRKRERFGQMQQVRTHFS

ALX4 [28] = molecular target: ALX4 (Homo sapiens, UniProt Q9H161 200-286, Q225E)
Chain of ALX4 (Homo sapiens, UniProt Q9H161 200-286, Q225E) (Q9H161 200-286 Q225E): as the sequence (Q9H161 200-286) above, with Q26E counted along it

VAX1 [29] = molecular target: VAX1 (Homo sapiens, UniProt Q5SQQ9 86-172)
Chain of VAX1 (Homo sapiens, UniProt Q5SQQ9 86-172) (Q5SQQ9 86-172): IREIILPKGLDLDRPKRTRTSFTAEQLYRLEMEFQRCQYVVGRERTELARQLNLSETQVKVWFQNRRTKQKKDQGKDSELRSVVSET

VAX1 [30] = molecular target: VAX1 (Homo sapiens, UniProt Q5SQQ9 86-172, T142I)
Chain of VAX1 (Homo sapiens, UniProt Q5SQQ9 86-172, T142I) (Q5SQQ9 86-172 T142I): as the sequence (Q5SQQ9 86-172) above, with T57I counted along it

VAX1 [31] = molecular target: VAX1 (Homo sapiens, UniProt Q5SQQ9 86-172, K157R)
Chain of VAX1 (Homo sapiens, UniProt Q5SQQ9 86-172, K157R) (Q5SQQ9 86-172 K157R): as the sequence (Q5SQQ9 86-172) above, with K72R counted along it

PITX2 = PITX2 (Homo sapiens, UniProt Q99697 72-157)
PRRX1 [32] = molecular target: PRRX1 (Homo sapiens, UniProt P54821 80-166, F113S)
Chain of PRRX1 (Homo sapiens, UniProt P54821 80-166, F113S) (P54821 80-166 F113S): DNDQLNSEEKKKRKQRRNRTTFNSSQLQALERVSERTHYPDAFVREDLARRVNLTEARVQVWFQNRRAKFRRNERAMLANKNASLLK

CRX = CRX (Homo sapiens, UniProt O43186 26-111, R41L)
Chain of CRX (O43186 26-111 R41L): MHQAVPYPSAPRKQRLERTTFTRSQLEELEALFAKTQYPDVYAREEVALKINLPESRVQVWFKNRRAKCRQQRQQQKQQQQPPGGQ

PRRX1 [33] = molecular target: PRRX1 (Homo sapiens, UniProt P54821 80-166)
Chain of PRRX1 (Homo sapiens, UniProt P54821 80-166) (P54821 80-166): as the sequence (P54821 80-166 F113S) above, with S34F counted along it

Chain of HOXA7 (Homo sapiens, UniProt P31268 116-202) (P31268 116-202): as the sequence (P31268 116-202 W177C) above, with C62W counted along it
Chain of MSX2 (Homo sapiens, UniProt P35548 130-214, R199I) (P35548 130-214 R199I): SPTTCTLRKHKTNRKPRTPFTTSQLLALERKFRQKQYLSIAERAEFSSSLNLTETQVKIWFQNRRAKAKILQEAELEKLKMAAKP
Chain of MSX2 (Homo sapiens, UniProt P35548 130-214, F161Y) (P35548 130-214 F161Y): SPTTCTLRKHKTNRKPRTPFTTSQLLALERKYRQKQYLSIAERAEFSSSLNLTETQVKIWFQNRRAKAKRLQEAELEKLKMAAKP
Chain of MSX2 (Homo sapiens, UniProt P35548 130-214) (P35548 130-214): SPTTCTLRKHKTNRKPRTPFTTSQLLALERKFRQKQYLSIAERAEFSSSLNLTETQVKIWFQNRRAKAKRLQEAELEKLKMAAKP

For CGGTGTCC, the binding signal (HOXA7 [1]) was 8.41 upbm affinity estimate (log intensity, higher = more binding, comparable within an allelic series), the binding signal (MSX2 [2]) was 9.36 upbm affinity estimate (log intensity, higher = more binding, comparable within an allelic series) and the binding signal (MSX2 [3]) was 9.29 upbm affinity estimate (log intensity, higher = more binding, comparable within an allelic series). The binding signal (MSX2 [4]) was 9.3 upbm affinity estimate (log intensity, higher = more binding, comparable within an allelic series) and the binding signal (HOXA7 [5]) was 8.4 upbm affinity estimate (log intensity, higher = more binding, comparable within an allelic series).
In the case of CGGCGTTC, the binding signal (HOXA7 [1]) is reported as 8.31 upbm affinity estimate (log intensity, higher = more binding, comparable within an allelic series), the binding signal (ALX1 [6]) is reported as 6.29 upbm affinity estimate (log intensity, higher = more binding, comparable within an allelic series) and the binding signal (ALX1 [7]) is reported as 6.24 upbm affinity estimate (log intensity, higher = more binding, comparable within an allelic series). For the same sequence, the binding signal (HOXA7 [5]) was 8.26 upbm affinity estimate (log intensity, higher = more binding, comparable within an allelic series), the binding signal (NKX3-2 [8]) was 10.4 upbm affinity estimate (log intensity, higher = more binding, comparable within an allelic series) and the binding signal (ALX1 [9]) was 6.31 upbm affinity estimate (log intensity, higher = more binding, comparable within an allelic series). The binding signal (NKX3-2 [10]) was 10.4 upbm affinity estimate (log intensity, higher = more binding, comparable within an allelic series).
TATAAAAA was tested, and the binding signal (HOXA7 [1]) was 9.87 upbm affinity estimate (log intensity, higher = more binding, comparable within an allelic series), the binding signal (HOXD13 [11]) was 10.9 upbm affinity estimate (log intensity, higher = more binding, comparable within an allelic series) and the binding signal (HOXD13 [12]) was 11.8 upbm affinity estimate (log intensity, higher = more binding, comparable within an allelic series). The binding signal (HOXD13 [13]) was 11.6 upbm affinity estimate (log intensity, higher = more binding, comparable within an allelic series), the binding signal (HOXC9) was 11.1 upbm affinity estimate (log intensity, higher = more binding, comparable within an allelic series) and the binding signal (HOXA7 [5]) was 8.84 upbm affinity estimate (log intensity, higher = more binding, comparable within an allelic series).
With AGTAGCCG the binding signal (HOXA7 [1]) was 8.51 upbm affinity estimate (log intensity, higher = more binding, comparable within an allelic series) and the binding signal (HOXA7 [5]) was 8.43 upbm affinity estimate (log intensity, higher = more binding, comparable within an allelic series).
For GTATTTAA, the binding signal (HOXA7 [1]) was 10.1 upbm affinity estimate (log intensity, higher = more binding, comparable within an allelic series), the binding signal (PROP1 [14]) was 9.2 upbm affinity estimate (log intensity, higher = more binding, comparable within an allelic series) and the binding signal (PROP1 [15]) was 8.79 upbm affinity estimate (log intensity, higher = more binding, comparable within an allelic series). For the same sequence, the binding signal (PROP1 [16]) was 7.52 upbm affinity estimate (log intensity, higher = more binding, comparable within an allelic series) and the binding signal (HOXA7 [5]) was 8.94 upbm affinity estimate (log intensity, higher = more binding, comparable within an allelic series).
CATTATTA was tested, and the binding signal (HOXA7 [1]) was 11.1 upbm affinity estimate (log intensity, higher = more binding, comparable within an allelic series), the binding signal (HOXB6) was 10 upbm affinity estimate (log intensity, higher = more binding, comparable within an allelic series) and the binding signal (HOXA7 [5]) was 8.89 upbm affinity estimate (log intensity, higher = more binding, comparable within an allelic series).
With GACGCTGC the binding signal (HOXA7 [1]) was 8.24 upbm affinity estimate (log intensity, higher = more binding, comparable within an allelic series), the binding signal (HOXA2 [17]) was 6.99 upbm affinity estimate (log intensity, higher = more binding, comparable within an allelic series) and the binding signal (HOXA2 [18]) was 10.4 upbm affinity estimate (log intensity, higher = more binding, comparable within an allelic series). For the same sequence, the binding signal (HOXA2 [19]) was 10.4 upbm affinity estimate (log intensity, higher = more binding, comparable within an allelic series), the binding signal (HOXA7 [5]) was 8.35 upbm affinity estimate (log intensity, higher = more binding, comparable within an allelic series) and the binding signal (HOXA2 [20]) was 7.11 upbm affinity estimate (log intensity, higher = more binding, comparable within an allelic series).
With CCAAGCCA the binding signal (HOXA7 [1]) was 8.43 upbm affinity estimate (log intensity, higher = more binding, comparable within an allelic series), the binding signal (ALX1 [6]) was 6.51 upbm affinity estimate (log intensity, higher = more binding, comparable within an allelic series) and the binding signal (ALX1 [7]) was 6.6 upbm affinity estimate (log intensity, higher = more binding, comparable within an allelic series). The binding signal (HOXA7 [5]) was 8.54 upbm affinity estimate (log intensity, higher = more binding, comparable within an allelic series) and the binding signal (ALX1 [9]) was 6.46 upbm affinity estimate (log intensity, higher = more binding, comparable within an allelic series).
For CGCAGGTC, the binding signal (HOXA7 [1]) was 8.46 upbm affinity estimate (log intensity, higher = more binding, comparable within an allelic series) and the binding signal (HOXA7 [5]) was 8.44 upbm affinity estimate (log intensity, higher = more binding, comparable within an allelic series).
AGGCAGGC was tested, and the binding signal (HOXA7 [1]) was 8.15 upbm affinity estimate (log intensity, higher = more binding, comparable within an allelic series), the binding signal (PAX4 [21]) was 9.23 upbm affinity estimate (log intensity, higher = more binding, comparable within an allelic series) and the binding signal (PAX4 [22]) was 9.23 upbm affinity estimate (log intensity, higher = more binding, comparable within an allelic series). The binding signal (PAX4 [23]) was 9.37 upbm affinity estimate (log intensity, higher = more binding, comparable within an allelic series), the binding signal (PAX4 [24]) was 9.22 upbm affinity estimate (log intensity, higher = more binding, comparable within an allelic series) and the binding signal (PAX4 [25]) was 9.34 upbm affinity estimate (log intensity, higher = more binding, comparable within an allelic series). The binding signal (PAX4 [26]) was 9.36 upbm affinity estimate (log intensity, higher = more binding, comparable within an allelic series) and the binding signal (HOXA7 [5]) was 8.3 upbm affinity estimate (log intensity, higher = more binding, comparable within an allelic series).
With ACCCAGCC the binding signal (HOXA7 [1]) was 8.44 upbm affinity estimate (log intensity, higher = more binding, comparable within an allelic series), the binding signal (ALX4 [27]) was 8.13 upbm affinity estimate (log intensity, higher = more binding, comparable within an allelic series) and the binding signal (ALX4 [28]) was 8.18 upbm affinity estimate (log intensity, higher = more binding, comparable within an allelic series). The binding signal (VAX1 [29]) was 7.07 upbm affinity estimate (log intensity, higher = more binding, comparable within an allelic series), the binding signal (VAX1 [30]) was 7.26 upbm affinity estimate (log intensity, higher = more binding, comparable within an allelic series) and the binding signal (HOXA7 [5]) was 8.42 upbm affinity estimate (log intensity, higher = more binding, comparable within an allelic series). For the same sequence, the binding signal (VAX1 [31]) was 7 upbm affinity estimate (log intensity, higher = more binding, comparable within an allelic series).
With CTGCTTCA the binding signal (HOXA7 [1]) was 8.51 upbm affinity estimate (log intensity, higher = more binding, comparable within an allelic series), the binding signal (PITX2) was 7.83 upbm affinity estimate (log intensity, higher = more binding, comparable within an allelic series) and the binding signal (HOXA7 [5]) was 8.44 upbm affinity estimate (log intensity, higher = more binding, comparable within an allelic series).
AGGGCGGC was tested, and the binding signal (HOXA7 [1]) was 8.44 upbm affinity estimate (log intensity, higher = more binding, comparable within an allelic series), the binding signal (HOXD13 [11]) was 9.45 upbm affinity estimate (log intensity, higher = more binding, comparable within an allelic series) and the binding signal (HOXD13 [12]) was 9.52 upbm affinity estimate (log intensity, higher = more binding, comparable within an allelic series). The binding signal (VAX1 [29]) was 7.1 upbm affinity estimate (log intensity, higher = more binding, comparable within an allelic series), the binding signal (HOXD13 [13]) was 9.5 upbm affinity estimate (log intensity, higher = more binding, comparable within an allelic series) and the binding signal (VAX1 [30]) was 6.95 upbm affinity estimate (log intensity, higher = more binding, comparable within an allelic series). The binding signal (HOXA7 [5]) was 8.27 upbm affinity estimate (log intensity, higher = more binding, comparable within an allelic series) and the binding signal (VAX1 [31]) was 6.98 upbm affinity estimate (log intensity, higher = more binding, comparable within an allelic series).
With AAGATTAG the binding signal (HOXA7 [1]) was 9.43 upbm affinity estimate (log intensity, higher = more binding, comparable within an allelic series), the binding signal (PRRX1 [32]) was 10.4 upbm affinity estimate (log intensity, higher = more binding, comparable within an allelic series) and the binding signal (PITX2) was 12.4 upbm affinity estimate (log intensity, higher = more binding, comparable within an allelic series). The binding signal (HOXA7 [5]) was 8.65 upbm affinity estimate (log intensity, higher = more binding, comparable within an allelic series), the binding signal (CRX) was 12.4 upbm affinity estimate (log intensity, higher = more binding, comparable within an allelic series) and the binding signal (PRRX1 [33]) was 12.3 upbm affinity estimate (log intensity, higher = more binding, comparable within an allelic series).
